In the library only some 5.7% were active in any assay of this set; here they are far more common.
hgDAF-12 ag: hgDAF-12 agonism, primary luciferase screen | HEK293 GAL4-hgDAF12 UAS-luciferase reporter, agonist luminescence; normalized to butyrate control | activation, % at 6.8 µM | actives 1.8% (n = 370,000) | AID 687014;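 active = activation above a cutoff set at the mean of all screened compounds plus 3 SD, cut at about 10% in these data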;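 note: 0% = DMSO wells and 100% = sodium butyrate wells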
AHR act: activators of human aryl hydrocarbon receptor; P35869; AHR-responsive luciferase reporter cells, luminescence; activation, % at 5 µM; actives 2.5% (n = 320,000); in the data active = activation above about 47%;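 note: 0% = vehicle wells and 100% = reference agonist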
Target sequence (P35869 whole entry, looked up): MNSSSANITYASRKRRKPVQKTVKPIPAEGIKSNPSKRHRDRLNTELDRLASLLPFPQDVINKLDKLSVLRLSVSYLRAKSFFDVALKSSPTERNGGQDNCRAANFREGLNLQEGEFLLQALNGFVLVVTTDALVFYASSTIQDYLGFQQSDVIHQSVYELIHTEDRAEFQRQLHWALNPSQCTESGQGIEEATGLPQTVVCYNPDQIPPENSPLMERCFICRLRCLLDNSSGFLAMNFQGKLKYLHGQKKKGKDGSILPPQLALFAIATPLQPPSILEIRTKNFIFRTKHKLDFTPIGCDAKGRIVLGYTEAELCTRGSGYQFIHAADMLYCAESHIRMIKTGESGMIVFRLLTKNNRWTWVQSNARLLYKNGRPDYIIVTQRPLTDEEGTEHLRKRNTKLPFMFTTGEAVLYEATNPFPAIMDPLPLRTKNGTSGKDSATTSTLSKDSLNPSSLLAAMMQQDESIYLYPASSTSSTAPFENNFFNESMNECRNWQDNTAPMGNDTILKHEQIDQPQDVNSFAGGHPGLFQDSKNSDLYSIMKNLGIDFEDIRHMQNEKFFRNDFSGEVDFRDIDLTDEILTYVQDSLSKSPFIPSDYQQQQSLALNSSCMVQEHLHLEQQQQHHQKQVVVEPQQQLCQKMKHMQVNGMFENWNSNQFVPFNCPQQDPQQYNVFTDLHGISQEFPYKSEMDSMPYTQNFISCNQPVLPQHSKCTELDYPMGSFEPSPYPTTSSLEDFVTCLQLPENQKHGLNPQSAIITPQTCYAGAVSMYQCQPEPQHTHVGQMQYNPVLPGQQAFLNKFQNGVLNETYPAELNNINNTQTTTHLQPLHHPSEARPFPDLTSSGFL
DAX1 inh-1: inhibitors of DAX1 repression of SF-1 activated StAR promoter | HEK293T StAR-luciferase reporter, SF-1/DAX-1 repression relief | actives 1.1% (n = 370,000) | inhibition, % at 6.8 µM | AID 652010;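 active = inhibition above the mean over all tested compounds plus 3 SD, cut at about 3.6% in these data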;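 note: 0% = DAX-1 cells with DMSO and 100% = cells lacking DAX-1 with DMSO; higher inhibition means more luminescence from relief of DAX-1 repression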
ssDAF-12 act: activators of S. stercoralis DAF-12 nuclear receptor; activation, % at 6.8 µM; actives 1% (n = 370,000); AID 652126; HEK293 ssDAF-12/GRIP1 lit1-tk-luc reporter, luminescence; % of 3 µM dafachronic acid response;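 active = activation above the mean over all tested compounds plus 3 SD, cut at about 0.9% in these data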;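 note: 0% = DMSO-only wells and 100% = 3 µM delta7-dafachronic acid wells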
DAX1 inh-2: NR0B1 (DAX1) inhibition; P51843; inhibition, % at 6.75 µM; HEK293 Gal4-DAX1 luciferase reporter, luminescence; actives 0.99% (n = 340,000);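 active = inhibition above the mean over all tested compounds plus 3 SD, cut at about 4.2% in these data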;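 note: 0% = DAX1-transfected cells with DMSO and 100% = empty-vector control cells with DMSO; inhibition shows as a rise in luminescence from relieved DAX1 repression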
hcDAF-12 act: activators of H. contortus DAF-12 nuclear receptor; HEK293 hcDAF-12 lit1-tk-luc reporter, luminescence; 0% DMSO, 100% Δ7-dafachronic acid; actives 1.4% (n = 370,000); activation, % at 6.8 µM;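 active = activation above the mean of all tested compounds plus 3 SD, cut at about 5.5% in these data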;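 note: 100% = response to 3 µM Δ7-dafachronic acid high control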
LXRb hcDAF ctr: activates human LXR-beta, counter-screen for hcDAF-12 agonists | shares compounds with hcDAF-12 act | HEK293 Gal4-LXR tk-luc reporter, luminescence, 24 h; normalized: DMSO 0%, positive control 100% | activation, % at 6.8 µM | 3,400 tested, under 10 active;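 active = mean percent activation of the reporter above a cutoff set as the average over tested compounds plus their standard deviation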
hcDAF12 conf: hcDAF-12 agonism, confirmation assay; shares compounds with hcDAF-12 act; HEK293 hcDAF-12 lit1-tk-luc reporter, luminescence; % of Δ7-dafachronic acid response; activation, % at 6.8 µM; actives 61% (n = 3,400);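 active = mean activation across triplicate tests above the threshold derived from the earlier primary screen, cut at about 5.5% in these data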;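 note: 0% = DMSO only wells and 100% = 3 µM Δ7-dafachronic acid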
hgDAF12 conf: confirmation of H. glycines DAF-12 agonists. shares compounds with hgDAF-12 ag. HEK293 GAL4-hgDAF12 luciferase reporter, agonist mode; percent of butyrate response. activation, % at 6.8 µM. actives 80% (n = 3,300). AID 743050;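 active = mean activation over triplicate wells above the hit cutoff derived from the earlier primary screen, cut at about 11% in these data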;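 note: 0% = DMSO low control and 100% = 2 mM sodium butyrate high control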
LXR ag 2: LXR-beta agonism as DAF-12 counter-screen; shares compounds with hgDAF-12 ag; HEK293 Gal4-LXR luciferase reporter, 24 h; activation, % at 6.8 µM; 3,300 tested, under 10 active; AID 743051;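 active = mean activation of the triplicate above a set limit carried over from the primary screen, none filed active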
The depositor's hits bear a star; nt = not tested or not shown.

SMILES	hgDAF-12 ag	AHR act	DAX1 inh-1	ssDAF-12 act	DAX1 inh-2	hcDAF-12 act	LXRb hcDAF ctr	hcDAF12 conf	hgDAF12 conf	LXR ag 2
N#C/C(=C\c1cccc(NC(=O)c2ccccc2Cl)c1)C(=O)NCCc1ccccc1	4	5	-2	-1	-3	-2	nt	nt	nt	nt
COc1cccc(NC(=O)c2ccc3c(c2)OCCO3)c1	14*	nt	2	1	-3	11*	1	6.9*	16*	1
O=C(CCNC(=O)N1CC(=O)Nc2ccccc21)NCc1ccccc1	4	nt	2	-1	1	0	nt	nt	nt	nt
Cc1c(C(=O)Nc2ccc3nc(N4CCOCC4)sc3c2)oc2ccccc12	-3	24	-3	-1	-1	-3	nt	nt	nt	nt
CCCC(=O)Nc1nn(C)c2nc3ccc(C)cc3cc12	0	7	0	-1	1	-2	nt	nt	nt	nt
O=C1NC2=C(C(=O)CCC2)C(c2ccccc2)N1 (stereo not given)	0	3	0	-1	0	-1	nt	nt	nt	nt
Cc1nn(-c2cccc([N+](=O)[O-])c2)c(N)c1-c1ccccc1	14*	-4	1	-1	1	1	nt	nt	11*	0
Nc1ccc2cc3[nH]c4cc(N)ccc4c3nc2c1	35*	nt	-2	3.0*	-1	19*	3.5*	15*	20*	1
CCc1nc2ccc(C(=O)Nc3cccc(OCC(=O)N(C)C)c3)cn2c1N(C)C(=O)c1ccncc1	-3	nt	0	-1	nt	-1	nt	nt	nt	nt
c1ccc([C@H]2CN3C(=N2)Sc2ccccc23)cc1	16*	72*	4	2.5*	2	13*	1	15*	24*	1
Cc1scc(C(=O)N/N=C/c2ccc(Cl)s2)c1C	14*	4	3	0	6.2*	8.2*	1	6	15*	1
COc1ccc(CCN2CC(C(=O)NCCc3ccccc3C)CCC2=O)cc1 (stereo not given)	0	0	0	-1	0	-1	nt	nt	nt	nt
Nc1c(C(=O)N2CCCCC2)sc(=S)n1-c1ccccc1	-1	-1	0	-1	2	-1	nt	nt	nt	nt
Cc1ccc(Nc2nc3ccccc3s2)c(C)c1	21*	23	4	1.2*	0	9.1*	2	9.6*	22*	1
CCOC(=O)N1CCN(C(=O)C[C@H]2C[C@@]3(C(=O)OC)C(=C[C@H](COCc4ccccc4)O[C@@H]3C)N(Cc3ccc4c(c3)OCO4)C2=O)CC1	-2	nt	0	-1	nt	0	nt	nt	nt	nt
Cc1ccc(Nc2nc(N)c3ccccc3n2)cc1C	16*	nt	3	0.9*	-2	6.6*	2	8.0*	21*	1
O=C(Nc1ccc2ccccc2c1)c1cccc(F)c1	14*	8	3	0	4	8.9*	1	7.3*	16*	1
O=C(Nc1ccccc1O)c1c(O)c2c([nH]c1=O)CCCC2	19*	57*	3	1.5*	5.0*	8.0*	1	6.9*	16*	1
CCOC(=O)c1c(C)n(C)c2ccc(OC)c(NC(=O)CN3CCC(C(=O)OCC)CC3)c12	-2	2	1	-2	1	-1	nt	nt	nt	nt
Cc1ccc2oc(-c3ccccc3)c(C(=O)O)c(=O)c2c1	18*	0	3	0	2	6.7*	1	6.1*	18*	1
Cc1cc(C(=O)Nc2ccc3ccccc3c2)c(C)o1	18*	15	3	1.7*	2	8.5*	2	11*	21*	1
C=C1CCN(CC(=O)OC)S(=O)(=O)c2ccccc21	-1	1	0	-1	0	0	nt	nt	nt	nt

High-throughput results (PubChem)
